Measurements reported in the antibiotic and cytotoxicity screens of Wong et al. (2023).
Out of some 39,000 compounds screened, about 3,300 (8.5%) were called active. The full list was thinned out, with actives kept by preference.

The compounds below were run on HepG2 (assay: cytotoxicity call (relative viability < 0.9)). Conditions: 10 µM.

SMILES	cytotoxicity call
C[C@@H]1CN([C@@H](C)CO)C(=O)Cc2cc(NS(=O)(=O)c3ccc(F)cc3)ccc2O[C@@H]1CN(C)S(=O)(=O)c1ccc(F)cc1	inactive
CO[C@H]1CN(C)C(=O)c2cc(NS(=O)(=O)c3cn(C)cn3)ccc2OC[C@@H](C)N(CCC(F)(F)F)C[C@@H]1C	inactive
COc1cc2c(cc1O)CCN[C@]21CS[C@@H]2c3c(OC(C)=O)c(C)c4c(c3[C@H](COC1=O)N1[C@@H]2[C@H]2c3c(cc(C)c(OC)c3O)C[C@@H]([C@@H]1O)N2C)OCO4	active
C[C@@H]1CN([C@@H](C)CO)C(=O)c2cccc(NS(=O)(=O)c3cn(C)cn3)c2O[C@H]1CN(C)Cc1ccncc1	inactive
O=C(O)Cn1nnnc1-c1ccc(F)cc1	inactive
CN1CCN(C(=O)C[C@H]2CC[C@@H]3[C@H](COC[C@H](O)CN3S(=O)(=O)c3cccc(F)c3)O2)CC1	inactive
C[C@@H]1CN([C@@H](C)CO)C(=O)c2cc(-c3cccnc3)cnc2O[C@@H]1CN(C)Cc1ccc(Oc2ccccc2)cc1	inactive
CC(C)CC#Cc1ccc2c(c1)O[C@H](CN(C)Cc1cncnc1)[C@@H](C)CN([C@H](C)CO)S2(=O)=O	inactive
Cc1noc(C)c1S(=O)(=O)Nc1cccc2c1O[C@@H](CN(C)S(=O)(=O)c1ccc(F)cc1)[C@@H](C)CN([C@H](C)CO)C2=O	inactive
C[C@@H]1CCCCO[C@@H](CN(C)C(=O)NC2CCCCC2)[C@H](C)CN([C@H](C)CO)C(=O)c2cc(NC(=O)NC3CCCCC3)ccc2O1	inactive
C[C@H]1CCCCO[C@@H](CN(C)Cc2ccccc2)[C@@H](C)CN([C@@H](C)CO)C(=O)c2cc(NC(=O)c3ccccc3)ccc2O1	inactive
COc1ccc(NC(=O)Nc2ccc3c(c2)C(=O)N([C@H](C)CO)C[C@H](C)[C@@H](CN(C)Cc2ccc(C(F)(F)F)cc2)OCCCC[C@@H](C)O3)cc1	inactive
O=S(=O)(NCC[C@@H]1CC[C@@H](NS(=O)(=O)c2ccccc2Cl)[C@H](CO)O1)c1ccc(Cl)cc1	inactive
C[C@H]1CCCCO[C@@H](CN(C)Cc2ccc3c(c2)OCO3)[C@@H](C)CN([C@@H](C)CO)C(=O)c2cc(NC(=O)Nc3cccc4ccccc34)ccc2O1	inactive
CCC(=O)NCc1nn(C)c2c1COCC2	inactive
CO[C@H]1CN(C)C(=O)c2cc(NC(=O)NC(C)C)ccc2OC[C@H](C)N(Cc2ccc(-c3ccccn3)cc2)C[C@H]1C	inactive
C[C@H](CO)N1C[C@H](C)[C@@H](CN(C)Cc2ccc(Cl)c(Cl)c2)Oc2c(NC(=O)CCCCCC(=O)Nc3ccccc3N)cccc2C1=O	inactive
C[C@@H]1CCCCO[C@@H](CN(C)S(=O)(=O)c2ccc(Cl)cc2)[C@@H](C)CN([C@H](C)CO)C(=O)c2cc(NC(=O)CCCCCC(=O)Nc3ccccc3N)ccc2O1	inactive
COc1ccc(NC(=O)N(C)C[C@@H]2OCCCC[C@H](C)Oc3ccc(NC(=O)c4ccncc4)cc3C(=O)N([C@@H](C)CO)C[C@H]2C)cc1	inactive
O=C(NC(=O)N1CCOCC1)c1ccc(S(=O)(=O)N2CCOCC2)cc1	inactive
C[C@H]1CN([C@@H](C)CO)C(=O)c2cccc(NS(=O)(=O)c3ccccc3)c2O[C@H]1CN(C)S(=O)(=O)c1cn(C)cn1	inactive
C[C@@H]1CCCCO[C@@H](CN(C)Cc2ccccc2)[C@H](C)CN([C@@H](C)CO)C(=O)c2cc(NC(=O)Nc3ccc(F)cc3)ccc2O1	inactive

SMILES	cytotoxicity call
C[C@H](CO)N1C[C@H](C)[C@@H](CN(C)S(=O)(=O)c2ccc(F)cc2)OCCCC[C@H](C)Oc2ccc(NC(=O)Nc3ccc(F)cc3)cc2C1=O	inactive
C[C@@H]1CN([C@H](C)CO)C(=O)c2cc(NS(=O)(=O)c3ccc(Cl)cc3)ccc2O[C@@H](C)CCCCO[C@@H]1CN(C)Cc1ccccc1	inactive
C[C@@H]1CCCCO[C@H](CN(C)S(=O)(=O)c2cccs2)[C@H](C)CN([C@@H](C)CO)C(=O)c2cc(NC(=O)CCC(F)(F)F)ccc2O1	inactive
COc1ccc(NC(=O)Nc2ccc3c(c2)C(=O)N([C@H](C)CO)C[C@H](C)[C@@H](CN(C)C(=O)Nc2ccc(C(F)(F)F)cc2)OCCCC[C@H](C)O3)cc1	inactive
Cc1ccc(S(=O)(=O)N(C)C[C@H]2OCCCC[C@@H](C)Oc3ccc(NC(=O)NC4CCCCC4)cc3C(=O)N([C@@H](C)CO)C[C@@H]2C)cc1	active
COc1ccccc1S(=O)(=O)N(C)C[C@H]1OCc2cnnn2CCCC(=O)N([C@@H](C)CO)C[C@@H]1C	inactive
O=C(O)C[C@@H]1C(=O)O[C@H]2[C@@H](OC(=O)c3cc(O)c(O)c(O)c3)[C@H](OC(=O)c3cc(O)c(O)c4c3[C@H]1[C@H](O)C(=O)O4)[C@H](OC(=O)c1cc(O)c(O)c(O)c1)O[C@@H]2COC(=O)c1cc(O)c(O)c(O)c1	active
COc1ccc(C(=O)c2ccccc2)c(O)c1	inactive
C[C@H](CO)N1C[C@H](C)[C@H](CN(C)Cc2ccc(-c3ccccc3)cc2)Oc2ccc(NC(=O)Cn3cnnn3)cc2C1=O	inactive
Cn1nnnc1-c1ccc(N)cc1	inactive
C[C@@H]1CN([C@H](C)CO)C(=O)Cc2cc(NC(=O)Cn3cnnn3)ccc2O[C@H]1CN(C)S(=O)(=O)c1ccc(F)cc1	inactive
C[C@H]1CN([C@@H](C)CO)S(=O)(=O)c2ccc(-c3cccnc3)cc2O[C@H]1CN(C)CC1CCOCC1	inactive
COC(=O)[C@@]12CC[C@@H](C)[C@@H](C)[C@@H]1C1=CC[C@H]3[C@@]4(C)CC[C@@H](OC(C)=O)C(C)(C)[C@@H]4CC[C@@]3(C)[C@@]1(C)CC2	inactive
O=c1c(O)c(O)cc2cccc(O)c(O)c1-2	active
C[C@H]1CN([C@@H](C)CO)C(=O)c2cc(NS(=O)(=O)c3cn(C)cn3)ccc2O[C@@H]1CN(C)S(C)(=O)=O	inactive
CC[C@H](C(=O)N1CCCC[C@H]1C(=O)O[C@H](CCc1ccc(OC)c(OC)c1)c1cccc(OCC(=O)NCCNC(=O)COc2cccc([C@@H](CCc3ccc(OC)c(OC)c3)OC(=O)[C@@H]3CCCCN3C(=O)[C@@H](CC)c3cc(OC)c(OC)c(OC)c3)c2)c1)c1cc(OC)c(OC)c(OC)c1	inactive
C[C@H](CO)N1C[C@H](C)[C@H](CN(C)Cc2cccc(C(F)(F)F)c2)Oc2ncc(/C=C/c3ccccc3)cc2C1=O	active
COc1cc(C(=O)OCCN2CCN(CCOC(=O)c3cc(OC)c(OC)c(OC)c3)CC2)cc(OC)c1OC	inactive
CCOc1cc(OCC)cc(C(=O)N[C@@H](Cc2ccc(-n3cc(CCC(=O)NO)nn3)cc2)C(=O)OC)c1	inactive
COc1cccc(S(=O)(=O)Nc2ccc3c(c2)C(=O)N(C)C[C@@H](OC)[C@@H](C)CN(C(=O)Cc2cccnc2)[C@@H](C)CO3)c1	inactive
CC(C)NC(=O)N(C)C[C@H]1OCCCC[C@@H](C)Oc2ccc(NC(=O)Nc3ccc(F)cc3)cc2C(=O)N([C@@H](C)CO)C[C@H]1C	inactive
Oc1c(Cl)cc(Cl)c2cccnc12	active

SMILES	cytotoxicity call
C[C@@H]1CN([C@@H](C)CO)C(=O)c2c(c3ccccc3n2C)-c2ccccc2CO[C@@H]1CN(C)Cc1ccc(C(F)(F)F)cc1	inactive
COc1ccc(CN(C)C[C@@H]2OCCCC[C@H](C)Oc3ccc(NC(=O)Nc4ccc(C(F)(F)F)cc4)cc3C(=O)N([C@H](C)CO)C[C@@H]2C)cc1	active
COc1ccc2c3c([nH]c2c1)[C@@H](CO)N(Cc1ccncc1)C[C@]13CCN(CC1)Cc1ccc(cc1)-c1ccccn1	inactive
C[C@H](CO)N1C[C@H](C)[C@H](CN(C)S(=O)(=O)c2ccc(C#N)cc2)Oc2ncc(C#CC(C)(C)O)cc2C1=O	inactive
COc1ccc(S(=O)(=O)N(C)C[C@H]2Oc3ccc(NS(=O)(=O)c4ccccc4)cc3C(=O)N([C@@H](C)CO)C[C@H]2C)cc1	inactive
C[C@@H]1CCCCO[C@H](CN(C)Cc2ccc(C(F)(F)F)cc2)[C@@H](C)CN([C@H](C)CO)C(=O)c2cc(NC(=O)C3CCCCC3)ccc2O1	active
O=C1O[C@@H](c2ccccc2)[C@@H](c2ccccc2)N2[C@@H](c3ccccc3OCCO)[C@]3(C(=O)Nc4ccc(C#CC5=CCCCC5)cc43)[C@@H](C(=O)N3CCCCCCC3)[C@H]12	active
Cc1ccc(-c2ccc3c(c2)O[C@H](CN(C)C(=O)CN(C)C)[C@@H](C)CN([C@H](C)CO)S3(=O)=O)cc1	inactive
Cc1ccc(S(=O)(=O)N(C)C[C@H]2Oc3ccc(NC(=O)Nc4cccc5ccccc45)cc3CC(=O)N([C@@H](C)CO)C[C@H]2C)cc1	inactive
C[C@@H]1CN([C@@H](C)CO)C(=O)c2cccc(NS(=O)(=O)c3ccc(Cl)cc3)c2O[C@@H]1CN(C)C(=O)Nc1ccc(C(F)(F)F)cc1	active
CN(C)S(=O)(=O)N1CCO[C@@H]2CN(c3ncc(F)cn3)C[C@@H]21	inactive
COc1c(OC)c2occc2c2oc(=O)ccc12	inactive
CN(C)C(=O)c1cccc(-c2cccc(-c3nc(C(=O)N4CCCCC4)cc4c3[C@H](CCO)N([S@@](=O)C(C)(C)C)C4)c2)c1	inactive
CN(Cc1cnc2nc(N)nc(N)c2n1)c1ccc(C(=O)NC(CCC(=O)O)C(=O)O)cc1.O (centres undefined)	active
C[C@@H]1CN([C@H](C)CO)C(=O)c2cc(NC(=O)Nc3ccc(C(F)(F)F)cc3)ccc2O[C@H]1CN(C)Cc1ccccc1	active
NC(=O)CN1C(=O)C(=O)c2cc(Cl)ccc21	inactive
COc1cccc(-c2ccc3c(c2)O[C@H](CN(C)Cc2cncnc2)[C@H](C)CN([C@@H](C)CO)S3(=O)=O)c1	inactive
CC(C)NC(=O)Nc1ccc2c(c1)C(=O)N([C@H](C)CO)C[C@@H](C)[C@@H](CN(C)C(=O)C1CCCCC1)OCCCC[C@H](C)O2	inactive
C[C@H](CO)N1C[C@H](C)[C@H](CN(C)Cc2ccc(F)cc2)Oc2cc(C#CC3CC3)ccc2S1(=O)=O	inactive
COCC(=O)N1CC[C@]2(CC1)CN(Cc1cccc(c1)OC)[C@@H](CO)c1c2c2ccc(cc2n1C)OC	inactive
Cc1ccc(S(=O)(=O)Nc2ccc3c(c2)C(=O)N([C@H](C)CO)C[C@H](C)[C@@H](CN(C)C(=O)NC2CCCCC2)OCCCC[C@@H](C)O3)cc1	inactive
